Test results: PubChem BioAssay AID2288 (National Center for Advancing Translational Sciences (NCATS), 2010)
Screen size: about 340,000 compounds; fewer than 10 were called active. About 2% were inconclusive and are not listed. The call rests on the fitted dose curve; in most records, active means well fitted curve in the direction sought with a large enough effect; inconclusive means small, poorly fitted or top-dose-only effect, or another doubt; inactive means no such curve, though single readings can be large or run the other way. These entries were drawn from the full list.

Assay: qHTS Assay for Modulators of miRNAs and/orActivators of miR-21;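 further: % of control where 0% means no effect; miR-21 action dims this reporter so a rising signal means less miR-21 action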
Conditions: HeLa miR-21 FLuc reporter, luciferase, 48 h; series mostly up to 38.3 µM; activity change, positive = activation: at the top concentration
From the text: MLSCN Grant: 1 R21 NS059478-01 Assay Provider: Qihong Huang, The Wistar Institute NCGC Assay Overview: MicroRNAs (miRNAs) are endogenously encoded small (~20-25 nucleotides), nonprotein-coding RNAs that are involved in post-transcriptional repression of target messenger RNAs (mRNAs) (Le and Hannon, 2004). Estimated to be involved in the regulation of 30% of all protein-coding mRNAs (Filipowicz et al., 2008), miRNAs play a significant role in many biological processes including cellular differentiation and tissue development (Ghildiyal and Zamore, 2009).
NCGC Assay Protocol Summary: Reagents: HeLa cells stably expressing firefly luciferase (FLuc) under the control of a CMV promoter (upstream) and a miR-21 binding sequence directly downstream of the gene. These cells endogenously express miR-21. Control compounds used were compound C3 (provided by collaborator), N6-phenyladenosine (MP Biomedicals, 0215379625), and DMSO. Assay Summary: 6uL of HeLa miR-21-FLuc cells in assay buffer (DMEM, Invitrogen #21063-029; 10% FBS, HyClone #SH30071.03) were dispensed at 2000cells/well (3.3 x 10^5 cells/mL) into Greiner solid-white TC-treated 1536-well plates using a Multidrop Combi (Thermo Fisher Scientific). Plates were incubated for one hour at 37 degree Celsius, 95% humidity, 5% CO2. These assay plates were then treated with 23nL of compound or DMSO using a Kalypsys pin tool, which allows for delivery of a 24-point titration of each compound to the assay plate, with a final compound concentration ranging from approximately 40uM to 5pM. Assay plates were then incubated for 48 hours. After incubation, plates were allowed to come to RT for one hour prior to delivery of 3uL of 3X luciferase detection reagent. After a 15 minute incubation to allow for cell lysis, luciferase activity was measured using a ViewLux CCD imager (PerkinElmer), with an average exposure time of 2-12 seconds. Keywords: NIH Roadmap, MLPCN, MLSMR, qHTS, miR-21, microRNA, firefly luciferase, FLuc.

Activity change, positive = activation, inactive:
CCCN1CCN(CCCNC(=O)c2cnn(-c3ccc(C)cc3)c2-n2cccc2)CC1 1.18%
CCCCN(CC)C(=O)c1c[nH]c2ccc(S(=O)(=O)Nc3cccc(OC)c3)cc2c1=O 23%
Cc1c(-c2nc(-c3ccc4c(c3)OCO4)no2)nnn1-c1ccc(Br)cc1F -18%
O=C(NCc1cccnc1)C(=O)NCC(c1cccnc1)N1CCN(c2ccccc2)CC1 (stereo not given) -6.67%
Cc1ccccc1C(=O)NCc1nc(-c2ccc(Cl)cc2)no1 8.3%
CCOc1ccc(NC(=O)Cn2c(=O)n(CCCC(=O)NCc3ccc4c(c3)OCO4)c(=O)c3ccccc32)cc1 2.53%
CCOc1ccc(Nc2oc(/C=C/c3ccc(F)cc3)nc2C#N)cc1 -7.27%
CCOc1ccc(OCC)c(NC(=O)c2cc(C)nc3c2c(C)nn3-c2cccc(Cl)c2C)c1 -0.924%
COC(=O)c1ccc(NC(=O)CCc2c(C)nc3c(c(C)nn3-c3ccc(C)cc3)c2C)cc1 -1.39%
COc1cc(Cl)c(NC(=O)CC(C)S(=O)(=O)c2cc3c(cc2C)NC(=O)CO3)c(OC)c1 (stereo not given) -10.4%
Cc1ccc(CN2CCc3nc(N4CCN(C)CC4)ncc3C2)cc1 -0.868%
CCOC(=O)c1ccc2c(c1)N(Cc1cccc(OC)c1)C(=O)c1ccccc1S2(=O)=O 1.39%
COc1ccc(Cc2nc3ccc(C(=O)NCc4ccccc4C)cc3o2)cc1 2.75%
CCOC(=O)c1c(C)[nH]c(CCC(=O)NCCCN2CCN(c3cccc(Cl)c3)CC2)c1C 26.2%
Cc1ccc(SCC(=O)Nc2ccc3oc(-c4ccccc4F)nc3c2)cc1 -21.4%
CN(C(=O)CSc1nc2ccccc2n1Cc1ccccc1C#N)c1ccccc1 9.67%
CCc1nnc(SCc2nc(-c3cccc(C)c3)oc2C)c2cc3sc(C)cc3n12 0.608%
COc1ccccc1N1CCN(c2ncnc3onc(-c4ccc(F)cc4)c23)CC1 -4.41%
CC(C)Oc1ccc(CNC(=O)C2CCN(c3nc4ccccc4n(C)c3=O)CC2)cc1 1.16%
CC(C)c1ccc(NS(=O)(=O)c2ccc3[nH]cc(C(=O)NC4CCCC4)c(=O)c3c2)cc1 3.86%
Cc1ccc(-n2nc(C)c3c(C)cc(=O)n(CC(=O)Nc4ccc(C(C)C)cc4)c32)cc1 0.922%
O=C(NCCCO)c1nn(-c2ccc(Cl)cc2)nc1CO 4.39%
COc1ccccc1CNC(=O)CCCn1c(=O)c2ccccc2n(CC(=O)Nc2ccc(C)cc2Cl)c1=O 2.72%
COc1cccc(-n2c(=O)c3c(C)c(C(=O)N(C)C)sc3n(Cc3cccc(C)c3)c2=O)c1 -7.64%
CCOc1cccc2sc(N3CCN(C(=O)C4CC4)CC3)nc12 -4.33%
CCc1nn(CC(=O)N2CCN(c3ccc(Cl)cc3)CC2)c(=O)c2cc3occc3n12 -1.09%
CSc1ncc(C(=O)NCc2ccccc2Cl)c(C(F)(F)F)n1 -5.83%
COc1ccc(CC(=O)Nc2nnc3n2CCS3)cc1OC -0.241%
Cc1ccc(-c2nn(CCC(=O)Nc3ccc(Cl)c(Cl)c3)c(=O)c3ccccc23)cc1 4.57%
CCC(=O)Nc1ccccc1-c1nc2ccccc2n(CC(=O)Nc2ccc(C)c(C)c2)c1=O -3.9%
CCN1CCc2nc3sc(C(=O)Nc4ccccc4OC(F)(F)F)c(N)c3cc2C1 26.3%
CCOC(=O)c1cc(NC(=O)c2ccc(F)cc2)c(=O)n2c1oc1ccccc12 -9.24%
CCOc1ccc(N(CC)S(=O)(=O)N2CCCC(C(=O)NCc3ccc(SC)cc3)C2)cc1 (stereo not given) 27.8%
COc1ccc(CNC(=O)CSc2n[nH]c(-c3ccc(F)cc3)n2)cc1 17.4%
COc1ccc(CN2C(=O)C(NC(=O)c3cccc(C)c3)(C(F)(F)F)N=C2c2ccccc2)cc1 (stereo not given) -0.25%
Cc1c(Cl)cccc1NC(=O)C(=O)NCCc1csc2nc(-c3ccccc3F)nn12 21.8%
COCCNC(=O)CSc1c(C)cnc2c1c(=O)n(C)c(=O)n2C -1.95%
O=C(c1ccccc1F)N1CCC(c2nc3c(nnn3Cc3cccc(F)c3)c(=O)[nH]2)CC1 -3.46%
COc1ccc(OC)c(NC(=O)CSC2=Nc3ccccc3C3=NC(CC(=O)NCc4ccc(F)cc4)C(=O)N23)c1 (stereo not given) 0.599%
COc1ccccc1-c1nnc(SCC(N)=O)o1 -43.6%
COc1cc(NS(=O)(=O)c2ccc3c(c2)OCC(C(=O)N2CCCC2)O3)cc(OC)c1 (stereo not given) 8.58%
Cc1ccc(C)c(NC(=O)CSC2=Nc3ccccc3N=C(c3ccc(F)cc3)C2)c1 4.67%
Cc1cc(C)cc(NC(=O)Cc2csc(C)n2)c1 -1.74%
CCc1nccn1S(=O)(=O)c1cc(Br)ccc1Br -2.49%
CC(=O)Nc1ccc(NC(=O)CSc2nnc3c4cc(Br)ccc4n(C)c3n2)cc1 -3.89%
Cc1ccc(C)c(CNC(=O)c2cc3ccccn3n2)c1 0.252%
Cc1ccc(C)c(Cn2c(C)c(CNCc3ccc(F)cc3)c(C(=O)O)c2C)c1 4.63%
CCOC(=O)c1ccc(NC(=O)CSc2nc3c([nH]c4ccccc43)c(=O)n2C)cc1 -6.03%
CCc1ccc(-n2nnc(-c3nc(-c4ccccc4)no3)c2C)cc1 -68.1%
O=C(NCCCN1CCN(c2cccc(Cl)c2)CC1)c1nnc(Cc2ccc(F)cc2Cl)o1 23.8%
CCNC(=O)CC1C(=O)N(c2ccc(F)cc2)C(=O)N1Cc1ccc(C)cc1 (stereo not given) 3.25%
CCOC(=O)c1[nH]c(C)c(CCC(=O)NCc2ccccc2C)c1C 0.547%
COc1ccc(NC(=O)COCc2cc(-c3ccco3)on2)cc1 1.75%
O=C(CCSCc1cccc(F)c1)NCc1ccccc1 3.37%
CN(Cc1ccccc1)c1ccc(-c2nc(-c3ccccc3)no2)cc1[N+](=O)[O-] 0.0426%
Cc1ccc(C(=O)Nc2cc3c(cc2N2CCCC2)n(C)c(=O)c(=O)n3C)cc1 -7.41%
CCCOC(=O)c1c(NC(=O)c2cc3nc(-c4ccc(OC)cc4)cc(C(F)(F)F)n3n2)sc2c1CCCC2 -6.35%
Cc1ccc(-c2nc(CS(=O)(=O)CC(=O)NCc3ccccc3Cl)c(C)o2)cc1 3.02%
Cc1nn(C(C)C(=O)NCCc2ccccc2)c(=O)c2c1sc1ccccc12 (stereo not given) -34.9%
CCN(C(=O)Cn1cc(S(=O)(=O)N2CCN(c3ccccc3F)CC2)c2ccccc2c1=O)c1ccc(C)c(C)c1 3.6%
CCOC(=O)c1cccc(NC(=O)c2cc(S(=O)(=O)N3CCCC(C)C3)cn2C)c1 (stereo not given) 13.2%
COc1ccc(-c2[nH]c3c(c2-c2c(-n4cccc4)n(C)c(=O)n(C)c2=O)c(=O)n(C)c(=O)n3C)cc1 -3.83%
O=c1c2cccnc2n(Cc2cccc(F)c2)c(=O)n1Cc1ccccc1Cl -6.44%
Cc1ccc(-c2nc(Cn3c(=O)cc(-c4ccccc4)c4c(C)nn(C)c43)c(C)o2)cc1 0.288%
COC(=O)c1c(NC(=O)C(C)Oc2ccc(Cl)c(C)c2)sc(C)c1C (stereo not given) -18.3%
Cc1cccc(Cn2c(SCc3ccc(C(=O)N4CCC(C)CC4)cc3)nc3ccncc32)c1 25.3%
CCc1cnc2c(c1SCC(=O)c1ccccc1)c(=O)n(C)c(=O)n2C -16.3%
CC(C)c1ccc(NC(=O)c2ccc(Cn3nc(N4CCN(c5ccccc5)CC4)ccc3=O)o2)cc1 2.33%
Cc1ccc(-c2nnc3c4ccccc4c(C)nn23)cc1NC(=O)c1cccc(Br)c1 -9.57%
CC(=O)c1ccc(NC(c2ccc(F)cc2)c2nnc(-c3ccccc3)o2)cc1 (stereo not given) 0.435%
CCN(C(=O)Cn1cnc2sc(C)c(S(=O)(=O)N3CCN(c4ncccn4)CC3)c2c1=O)c1ccccc1F -1.51%
Cc1cccc(N2CCN(C3=C(c4ccccc4)C(=O)c4ccccc43)CC2)c1C 16.4%
COc1cccc(NC(=O)c2csnn2)c1 -36.8%
N#C/C(=C\c1cccc(F)c1)c1nc(-c2cc3c(ccc4ccccc43)oc2=O)cs1 2.83%
CC(=O)c1ccc(NC(=O)C2CCN(S(=O)(=O)c3c(C)noc3/C=C/c3ccc(C)cc3)CC2)cc1 -1.89%
CCOc1ccccc1C(=O)NC1(C(F)(F)F)C(=O)Nc2c1c(=O)[nH]c(=O)n2-c1ccc(F)cc1 (stereo not given) 4.18%
O=C1CN(C(=O)Nc2ccccc2C(F)(F)F)C(c2ccccc2)c2c(sc3c2CCCC3)N1 (stereo not given) 1.97%
O=C1OC(C(=O)Nc2cccc(Br)c2)Cc2ccccc21 (stereo not given) -45.3%
O=C(CCOc1ccccc1)N(Cc1cccnc1)c1nc2ccc(Cl)cc2s1 -2.02%
CC(C)(C)NC(=O)CSc1nc(-c2ccc(F)cc2)cc(C(F)(F)F)n1 10.2%
O=C(CSc1nc2nccnc2c(=O)n1CCc1c[nH]c2ccccc12)Nc1ccccc1F 11.4%
Cn1c(SCC(=O)N2CCCc3ccccc32)ncc(C(=O)Nc2ccc(F)cc2)c1=O -2.64%
Cc1ccc(Cl)cc1N(C)C(=O)Cn1nc(Cc2cccnc2)c2ccccc2c1=O -8.75%
COc1ccc(SCc2cc(=O)c3ccc(C)c(C)c3[nH]2)cc1 1.63%
Cc1cccc(OCCSc2nc3ccccc3n2CC(=O)N2CCCCC2)c1C 8.76%
COc1ccc(NC(=O)C(c2ccccc2)N2Cc3ccccc3C2=O)cc1 (stereo not given) -2.4%
CCCN1CN=C(NS(=O)(=O)c2ccc(NC(C)=O)cc2)NC1 -7.13%
COc1ccc(-c2nn3c(=O)cc(CN4CCN(C(=O)c5ccc(OC)c(OC)c5)CC4)nc3s2)cc1 -0.908%
CCOC(=O)c1c(C)[nH]c(C)c1S(=O)(=O)N(C)CC(=O)N1CCN(c2ccccc2)CC1 -3.7%
COc1ccc2c(c1)c(=O)c(C(=O)c1ccccc1)cn2CC(=O)Nc1ccc2c(c1)OCCO2 -0.936%
Cc1ccc(CNS(=O)(=O)c2ccc(C(=O)N(C)C)s2)cc1 -3.73%
COc1ccc(-c2c3c(=O)n(C)c(=O)n(C)c3c3c(C)nc4ccccc4n23)cc1 0.257%
Cc1ccc(CN(C(=O)COc2ccc(Cl)cc2C)C2CCS(=O)(=O)C2)o1 (stereo not given) -1.35%
Cc1ccc(NC(=O)c2ccc3[nH]c(C)cc(=O)c3c2)c(C)c1 -42.2%
Cc1ccccc1CCNC(=O)C1CCN(c2nc3ccccc3nc2C(F)(F)F)CC1 6.8%
COC(=O)c1ccc(NC(=O)CCc2c(C)nn(-c3ccc(N4CCCC4)nn3)c2C)cc1 0.69%
Cc1cc(C)cc(NC(=O)c2cnc3sc(N4CCCC4)nn3c2=O)c1 8.36%
O=C(Cn1cnc2c(oc3ccccc32)c1=O)Nc1ccc(OC(F)(F)F)cc1 -0.243%
COc1ccccc1C(=O)OCc1cc(=O)n2nc(-c3cccs3)sc2n1 -12.8%
Cc1ccc(-c2nnc(SCc3ccccc3C)o2)cc1 -49.1%
CCN(CC)C(=O)CSc1nc2ccsc2c(=O)n1Cc1ccccc1Cl 9.18%
COc1ccc(CCNCc2c(C(=O)O)c(C)n(Cc3cccc(C)c3)c2C)cc1OC 0.673%
COc1ccc(-n2c(=O)c3c(c4cc(OC)ccc4n3C)n(Cc3cccc(C)c3)c2=O)cc1 -0.701%
COc1ccc(OC)c(CCNC(=O)CCCn2c(=O)c3cccn3c3cccnc32)c1 -7.82%
Cc1nn2c(=O)cc(COC(=O)c3cccc(NC(=O)COc4ccccc4Cl)c3)nc2s1 -1.72%
